# Assay results as given in paper PMC11062922 (Nature Chemical Biology, 2023).
# Where two headings read alike, the source gives them in different places.
# Test system: AURKA
# Conditions: read-out: apparent Kd, n = 1
substance,measurement,setting,value
Lestaurtinib,potency estimated from few doses,"compound concentrations:100 nM and 1000 nM (sheet 'Lestaurtinib' of Supplementary Table 1),run:Lestaurtinib_02438_R2,Plate:MR008",18.1 nM
same,potency estimated from few doses,"compound concentrations:100 nM and 1000 nM (sheet 'Lestaurtinib' of Supplementary Table 1),run:Lestaurtinib_02438_R3,Plate:MR008",16.7 nM
same,potency estimated from few doses,"compound concentrations:100 nM and 1000 nM (sheet 'Lestaurtinib' of Supplementary Table 1),run:Lestaurtinib_02443_R1,Plate:MR009",19 nM
same,potency estimated from few doses,"compound concentrations:100 nM and 1000 nM (sheet 'Lestaurtinib' of Supplementary Table 1),run:Lestaurtinib_02443_R3,Plate:MR009",22 nM
same,potency estimated from few doses,"compound concentrations:100 nM and 1000 nM (sheet 'Lestaurtinib' of Supplementary Table 1),run:Lestaurtinib_02473_R1,Plate:MR010",20 nM
same,potency estimated from few doses,"compound concentrations:100 nM and 1000 nM (sheet 'Lestaurtinib' of Supplementary Table 1),run:Lestaurtinib_02473_R3,Plate:MR010",16.1 nM
same,potency estimated from few doses,"compound concentrations:100 nM and 1000 nM (sheet 'Lestaurtinib' of Supplementary Table 1),run:Lestaurtinib_02482_R1,Plate:MR011",18.9 nM
same,potency estimated from few doses,"compound concentrations:100 nM and 1000 nM (sheet 'Lestaurtinib' of Supplementary Table 1),run:Lestaurtinib_02482_R2,Plate:MR011",19.3 nM
same,potency estimated from few doses,"compound concentrations:100 nM and 1000 nM (sheet 'Lestaurtinib' of Supplementary Table 1),run:Lestaurtinib_02487_R1,Plate:MR012",17.5 nM
same,potency estimated from few doses,"compound concentrations:100 nM and 1000 nM (sheet 'Lestaurtinib' of Supplementary Table 1),run:Lestaurtinib_02487_R3,Plate:MR012",24.8 nM
same,potency estimated from few doses,"compound concentrations:100 nM and 1000 nM (sheet 'Lestaurtinib' of Supplementary Table 1),run:Lestaurtinib_02496_R2,Plate:MR013",17.6 nM
same,potency estimated from few doses,"compound concentrations:100 nM and 1000 nM (sheet 'Lestaurtinib' of Supplementary Table 1),run:Lestaurtinib_02566_R2,Plate:MR014",21.1 nM
same,potency estimated from few doses,"compound concentrations:100 nM and 1000 nM (sheet 'Lestaurtinib' of Supplementary Table 1),run:Lestaurtinib_02572_R1,Plate:MR015",21.1 nM
same,potency estimated from few doses,"compound concentrations:100 nM and 1000 nM (sheet 'Lestaurtinib' of Supplementary Table 1),run:Lestaurtinib_02572_R3,Plate:MR015",17.9 nM
same,potency estimated from few doses,"compound concentrations:100 nM and 1000 nM (sheet 'Lestaurtinib' of Supplementary Table 1),run:Lestaurtinib_02577_R1,Plate:MR016",21.8 nM
same,potency estimated from few doses,"compound concentrations:100 nM and 1000 nM (sheet 'Lestaurtinib' of Supplementary Table 1),run:Lestaurtinib_02577_R2,Plate:MR016",21.1 nM
same,potency estimated from few doses,"compound concentrations:100 nM and 1000 nM (sheet 'Lestaurtinib' of Supplementary Table 1),run:Lestaurtinib_02577_R3,Plate:MR016",20.9 nM
same,potency estimated from few doses,"compound concentrations:100 nM and 1000 nM (sheet 'Lestaurtinib' of Supplementary Table 1),run:Lestaurtinib_02584_R1,Plate:MR017",21.8 nM
same,potency estimated from few doses,"compound concentrations:100 nM and 1000 nM (sheet 'Lestaurtinib' of Supplementary Table 1),run:Lestaurtinib_02584_R2,Plate:MR017",19.7 nM
same,potency estimated from few doses,"compound concentrations:100 nM and 1000 nM (sheet 'Lestaurtinib' of Supplementary Table 1),run:Lestaurtinib_02601_R1,Plate:MR018",21.1 nM
same,potency estimated from few doses,"compound concentrations:100 nM and 1000 nM (sheet 'Lestaurtinib' of Supplementary Table 1),run:Lestaurtinib_02601_R2,Plate:MR018",25.6 nM
same,potency estimated from few doses,"compound concentrations:100 nM and 1000 nM (sheet 'Lestaurtinib' of Supplementary Table 1),run:Lestaurtinib_02601_R3,Plate:MR018",21.7 nM
same,potency estimated from few doses,"compound concentrations:100 nM and 1000 nM (sheet 'Lestaurtinib' of Supplementary Table 1),run:Lestaurtinib_02606_R1,Plate:MR019",19.1 nM
same,potency estimated from few doses,"compound concentrations:100 nM and 1000 nM (sheet 'Lestaurtinib' of Supplementary Table 1),run:Lestaurtinib_02606_R2,Plate:MR019",20.8 nM
same,potency estimated from few doses,"compound concentrations:100 nM and 1000 nM (sheet 'Lestaurtinib' of Supplementary Table 1),run:Lestaurtinib_02606_R3,Plate:MR019",21.9 nM
same,potency estimated from few doses,"compound concentrations:100 nM and 1000 nM (sheet 'Lestaurtinib' of Supplementary Table 1),run:Lestaurtinib_02624_R1,Plate:MR020",17.5 nM
same,potency estimated from few doses,"compound concentrations:100 nM and 1000 nM (sheet 'Lestaurtinib' of Supplementary Table 1),run:Lestaurtinib_02624_R3,Plate:MR020",15.7 nM
same,potency estimated from few doses,"compound concentrations:100 nM and 1000 nM (sheet 'Lestaurtinib' of Supplementary Table 1),run:Lestaurtinib_02724_R2,Plate:MR021",21.3 nM
same,potency estimated from few doses,"compound concentrations:100 nM and 1000 nM (sheet 'Lestaurtinib' of Supplementary Table 1),run:Lestaurtinib_02741_R2,Plate:MR023",19.9 nM
same,potency estimated from few doses,"compound concentrations:100 nM and 1000 nM (sheet 'Lestaurtinib' of Supplementary Table 1),run:Lestaurtinib_02741_R3,Plate:MR023",23.2 nM
same,potency estimated from few doses,"compound concentrations:100 nM and 1000 nM (sheet 'Lestaurtinib' of Supplementary Table 1),run:Lestaurtinib_02748_R2,Plate:MR024",22.5 nM
same,potency estimated from few doses,"compound concentrations:100 nM and 1000 nM (sheet 'Lestaurtinib' of Supplementary Table 1),run:Lestaurtinib_02748_R3,Plate:MR024",22.2 nM
same,potency estimated from few doses,"compound concentrations:100 nM and 1000 nM (sheet 'Lestaurtinib' of Supplementary Table 1),run:Lestaurtinib_02752_R1,Plate:MR025",19 nM
same,potency estimated from few doses,"compound concentrations:100 nM and 1000 nM (sheet 'Lestaurtinib' of Supplementary Table 1),run:Lestaurtinib_02752_R2,Plate:MR025",16 nM
same,potency estimated from few doses,"compound concentrations:100 nM and 1000 nM (sheet 'Lestaurtinib' of Supplementary Table 1),run:Lestaurtinib_02752_R3,Plate:MR025",19.7 nM
same,potency estimated from few doses,"compound concentrations:100 nM and 1000 nM (sheet 'Lestaurtinib' of Supplementary Table 1),run:Lestaurtinib_02765_R2,Plate:MR026",23.1 nM
same,potency estimated from few doses,"compound concentrations:100 nM and 1000 nM (sheet 'Lestaurtinib' of Supplementary Table 1),run:Lestaurtinib_02766_R1,Plate:MR027",17.5 nM
same,potency estimated from few doses,"compound concentrations:100 nM and 1000 nM (sheet 'Lestaurtinib' of Supplementary Table 1),run:Lestaurtinib_02766_R2,Plate:MR027",17 nM
same,potency estimated from few doses,"compound concentrations:100 nM and 1000 nM (sheet 'Lestaurtinib' of Supplementary Table 1),run:Lestaurtinib_02766_R3,Plate:MR027",19.1 nM
same,potency estimated from few doses,"compound concentrations:100 nM and 1000 nM (sheet 'Lestaurtinib' of Supplementary Table 1),run:Lestaurtinib_02768_R1,Plate:MR028",20.8 nM
same,potency estimated from few doses,"compound concentrations:100 nM and 1000 nM (sheet 'Lestaurtinib' of Supplementary Table 1),run:Lestaurtinib_02768_R3,Plate:MR028",19.7 nM
same,potency estimated from few doses,"compound concentrations:100 nM and 1000 nM (sheet 'Lestaurtinib' of Supplementary Table 1),run:Lestaurtinib_02795_R3,Plate:MR022",60.5 nM
